Out of some 5,500 compounds screened, about 2,000 (36%) were called active. Inconclusive results (about 18%) are left out. No stated cut-off is given here; in the data, active means normalized growth mostly below about 0.91 (no sharp cut-off); inconclusive means no clear call, values can overlap the other calls; inactive means mostly above about 0.92. The list shows a part of the results.
Test: chemical genetic growth profiling, strain panel (AID 1159580);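 further: tested at 20 µM; growth read once vehicle control cultures reached saturation at 30 °C; 1 = growth at the plate median or of vehicle wells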
Conditions: S. cerevisiae deletion strains, growth OD

Measured: normalized growth

O=c1c(-c2ccc(O)cc2)coc2c(C3O[C@H](CO)[C@@H](O)[C@H](O)[C@H]3O)c(O)ccc12 (stereo not given in full)
inactive: locus YAL021C, strain ccr4, stronger effect = lower value 1.01 | locus YAL026C, strain drs2, stronger effect = lower value 0.991 | locus YAL030W, strain snc1, stronger effect = lower value 0.982 | locus YBL061C, strain skt5, stronger effect = lower value 0.977 | locus YBR009C, strain hhf1, stronger effect = lower value 0.957 | locus YBR023C, strain chs3, stronger effect = lower value 0.991 | locus YBR171W, strain sec66, stronger effect = lower value 0.977 | locus YBR231C, strain swc5, stronger effect = lower value 0.979 | locus YBR279W, strain paf1, stronger effect = lower value 0.985 | locus YCL011C, strain gbp2, stronger effect = lower value 0.968 | locus YCL016C, strain dcc1, stronger effect = lower value 0.991 | locus YCL061C, strain MRC1, stronger effect = lower value 0.994 | locus YCL069W, strain vba3, stronger effect = lower value 0.973 | locus YCR088W, strain abp1, stronger effect = lower value 0.996 | locus YDL005C, strain med2, stronger effect = lower value 0.978 | locus YDL040C, strain nat1, stronger effect = lower value 0.977 | locus YDR001C, strain nth1, stronger effect = lower value 0.978 | locus YDR069C, strain doa4, stronger effect = lower value 1 | locus YDR137W, strain rgp1, stronger effect = lower value 0.995 | locus YDR159W, strain sac3, stronger effect = lower value 0.933 | locus YDR195W, strain ref2 0.951 | locus YDR297W, strain sur2, stronger effect = lower value 0.978 | locus YDR334W, strain swr1, stronger effect = lower value 0.973 | locus YDR335W, strain msn5, stronger effect = lower value 0.987 | locus YDR392W, strain spt3, stronger effect = lower value 0.876 | locus YEL003W, strain gim4, stronger effect = lower value 0.979 | locus YEL037C, strain rad23, stronger effect = lower value 0.973 | locus YEL061C, strain CIN8 (second series), stronger effect = lower value 0.974 | locus YER015W, strain faa2, stronger effect = lower value 0.993 | locus YER016W, strain bim1, stronger effect = lower value 0.989 | locus YER111C, strain swi4, stronger effect = lower value 0.98 | locus YER155C, strain BEM2 (second series), stronger effect = lower value 0.947 | locus YFR010W, strain ubp6, stronger effect = lower value 0.977 | locus YGL167C, strain pmr1, stronger effect = lower value 0.965 | locus YGL173C, strain kem1, stronger effect = lower value 0.977 | locus YGL227W, strain vid30, stronger effect = lower value 0.982 | locus YGL240W, strain doc1, stronger effect = lower value 0.957 | locus YGL253W, strain hxk2, stronger effect = lower value 0.982 | locus YHR013C, strain ard1, stronger effect = lower value 0.921 | locus YHR027C, strain rpn1, stronger effect = lower value 0.987 | locus YHR030C, strain SLT2, stronger effect = lower value 0.957 | locus YHR079C, strain IRE1, stronger effect = lower value 0.976 | locus YHR142W, strain chs7, stronger effect = lower value 1.04 | locus YJL092W, strain hpr5, stronger effect = lower value 0.992 | locus YJL095W, strain BCK1 (second series), stronger effect = lower value 0.987 | locus YJL095W, strain BCK1, stronger effect = lower value 0.973 | locus YJL115W, strain asf1, stronger effect = lower value 0.98 | locus YJL129C, strain trk1, stronger effect = lower value 0.997 | locus YJL154C, strain vps35, stronger effect = lower value 0.972 | locus YJL164C, strain tpk1, stronger effect = lower value 0.999 | locus YJL166W, strain qcr8, stronger effect = lower value 0.98 | locus YJL187C, strain SWE1, stronger effect = lower value 0.977 | locus YJR066W, strain TOR1, stronger effect = lower value 0.898 | locus YKL160W, strain elf1, stronger effect = lower value 1.04 | locus YKR026C, strain gcn3, stronger effect = lower value 0.982 | locus YKR091W, strain srl3, stronger effect = lower value 0.98 | locus YLL001W, strain dnm1, stronger effect = lower value 0.99 | locus YLL026W, stronger effect = lower value 0.993 | locus YLL041C, strain sdh2, stronger effect = lower value 0.992 | locus YLR027C, strain aat2, stronger effect = lower value 0.965 | locus YLR113W, strain HOG1, stronger effect = lower value 1 | locus YLR221C, strain rsa3, stronger effect = lower value 0.985 | locus YLR258W, strain gsy2, stronger effect = lower value 0.982 | locus YLR262C, strain YPT6 (second series), stronger effect = lower value 0.997 | locus YLR320W, strain mms22, stronger effect = lower value 0.988 | locus YLR342W, strain FKS1, stronger effect = lower value 0.974 | locus YLR357W, strain rsc2, stronger effect = lower value 0.957 | locus YLR370C, strain arc18, stronger effect = lower value 0.981 | locus YLR384C, strain iki3, stronger effect = lower value 0.975 | locus YML120C, strain ndi1, stronger effect = lower value 0.995 | locus YMR058W, strain fet3, stronger effect = lower value 0.969 | locus YMR125W, strain sto1, stronger effect = lower value 0.954 | locus YMR129W, stronger effect = lower value 0.962 | locus YMR205C, strain PFK2, stronger effect = lower value 0.941 | locus YMR231W, strain pep5, stronger effect = lower value 0.985 | locus YNL071W, strain lat1, stronger effect = lower value 0.979 | locus YNL183C, strain NPR1, stronger effect = lower value 0.91 | locus YNL209W, strain ssb2, stronger effect = lower value 0.984 | locus YNL248C, strain rpa49, stronger effect = lower value 1.03 | locus YNL322C, strain KRE1 (second series), stronger effect = lower value 0.982 | locus YNR049C, strain mso1, stronger effect = lower value 0.973 | locus YOR001W, strain rrp6, stronger effect = lower value 1.01 | locus YOR070C, strain gyp1, stronger effect = lower value 0.983 | locus YOR080W, strain dia2, stronger effect = lower value 0.98 | locus YOR083W, strain WHI5, stronger effect = lower value 1.06 | locus YOR106W, strain vam3, stronger effect = lower value 1.01 | locus YOR231W, strain MKK1, stronger effect = lower value 0.96 | locus YOR265W, strain rbl2, stronger effect = lower value 0.989 | locus YOR270C, strain vph1, stronger effect = lower value 0.969 | locus YOR290C, strain snf2, stronger effect = lower value 0.921 | locus YPL051W, strain arl3, stronger effect = lower value 1.01 | locus YPL078C, strain atp4, stronger effect = lower value 1.01 | locus YPL106C, strain sse1, stronger effect = lower value 0.93 | locus YPL240C, strain hsp82, stronger effect = lower value 1.01 | locus YPL256C, strain CLN2, stronger effect = lower value 0.979
